mHTT-CaM PPI inh = mutant huntingtin-calmodulin interaction inhibitors – biochemical, AlphaScreen, primary screen; P42858; AlphaScreen His-mHTT/GST-CaM binding, luminescence; inhibition, % at 15 µM; actives 3.6% (n = 190,000); AID 1671202, 2021;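 also: 0% = both proteins with DMSO and 100% = one protein alone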
Pf apPOL inh = Pf-apPOL inhibitors, biochemical, fluorescence. Plasmodium falciparum apicoplast DNA polymerase (apPOL). Recombinant Pf-apPOL, molecular beacon fluorescence, 1.5 h. inhibition, % at 10 µM. actives 0.25% (n = 210,000). AID 1794808, 2022
Numbers without * were called inactive; ! = a repeat was not active. Shown are actives, neighbours in structure and some others; about 3.6% of the full set was active somewhere. Rule as the data show it: active = inhibition above about 50%; inactive = the rest.

Screening CC(=O)c1ccc(N2CCN(S(=O)(=O)CCCOc3ccc(F)cc3)CC2)cc1 returned mHTT-CaM PPI inh 3 and Pf apPOL inh -4.
O=C(NC1CC1)c1ccc2ncnc(N3CCCCC3)c2c1 was read as mHTT-CaM PPI inh -10 and Pf apPOL inh -2.
`O=C(Nc1ccccc1F)c1cnn2c3c(cnc12)CCCCCC3` gave mHTT-CaM PPI inh 2 and Pf apPOL inh -3.
CC1CCCCN1c1nc(Cl)nc(N2CCCCC2C)n1 (configuration not stated) was read as mHTT-CaM PPI inh 100* and Pf apPOL inh 8.
O=C(c1cc2ccccc2[nH]1)N1CCC2(CC1)NC(=O)N(Cc1ccc(F)cc1)C2=O was read as mHTT-CaM PPI inh 70* and Pf apPOL inh -3.
Screening Clc1ccccc1-n1ncc2c(NCc3ccco3)ncnc21 returned mHTT-CaM PPI inh -11 and Pf apPOL inh -3.
`CN(C)c1ccc(CCCNC(=O)C2CCCCC2)cc1` gave mHTT-CaM PPI inh 3 and Pf apPOL inh 0.
For CS(=O)(=O)N(CC(=O)N1CCN(c2ccccc2F)CC1)c1ccccc1Cl the results were mHTT-CaM PPI inh 6 and Pf apPOL inh -25.
C=CCn1c(=N)c(S(=O)(=O)c2ccccc2)cc2c(=O)n3cc(C)ccc3nc21 was read as mHTT-CaM PPI inh -1 and Pf apPOL inh -9.
`O=C1[C@H](Cc2ccccc2)NC/C=C\C[C@@H](c2ccco2)N1Cc1ccccc1` gave mHTT-CaM PPI inh 43 and Pf apPOL inh -2.
Screening O=C(COc1ccccc1[N+](=O)[O-])Nc1cc(C(=O)O)cc(C(=O)O)c1 returned mHTT-CaM PPI inh -6 and Pf apPOL inh 1.
COc1ccc(C(=O)N2CC(=O)Nc3ccc(Cl)cc3C2c2ccc(F)cc2)c(OC)c1 (configuration not stated) was read as mHTT-CaM PPI inh 43 and Pf apPOL inh -3.
Screening CN1C(=O)C2CCCCN2c2ccc(C(=O)NCCC3=CCCCC3)cc21 (configuration not stated) returned mHTT-CaM PPI inh -5 and Pf apPOL inh 0.
Cc1ccc(C)c(N2CCN(c3ncnc4c3nc3n4CCCC3)CC2)c1 was read as mHTT-CaM PPI inh 19 and Pf apPOL inh -3.
For Cc1ccc2ccc(C(Nc3ccccn3)c3ccsc3)c(O)c2n1 (configuration not stated) the results were mHTT-CaM PPI inh 76* and Pf apPOL inh -4.
COc1cccc(C(=O)Nc2cccc(-c3nc4ccccc4s3)c2)c1 was read as mHTT-CaM PPI inh -6 and Pf apPOL inh 0.
`Cc1nn(CCCC(=O)Nc2cc(Oc3ccccc3)cc([N+](=O)[O-])c2)c(C)c1[N+](=O)[O-]` gave mHTT-CaM PPI inh 96* and Pf apPOL inh -2.
For Cc1nc2c(C(=O)NC3CCCC3)cnn2c(C)c1Cc1ccc(Cl)cc1 the results were mHTT-CaM PPI inh -6 and Pf apPOL inh -9.
For O=C(Nc1ccccc1)c1cccc2[nH]cc(CN3CCCC3)c12 the results were mHTT-CaM PPI inh 8 and Pf apPOL inh -2.
`CC(C)c1ccc(NC(=O)c2coc(=O)c3ccccc23)cc1` gave mHTT-CaM PPI inh 5 and Pf apPOL inh 3.
C=CCNC(=O)C(=O)Nc1cc(OC)ccc1OC was read as mHTT-CaM PPI inh -4 and Pf apPOL inh -7.
`O=C(Nc1ccccc1F)C1CC(=O)N(CCO)C(=Nc2ccccc2)S1` (configuration not stated) gave mHTT-CaM PPI inh -2 and Pf apPOL inh -3.
COc1ccc(C2Oc3c(Br)cc(Br)cc3C=C2[N+](=O)[O-])cc1OC (configuration not stated) was read as mHTT-CaM PPI inh 69* and Pf apPOL inh -7.
`Cc1ccc(C2Cn3nnc(C(=O)N4CCC(C(=O)NCCN(C)C)CC4)c3CO2)cc1` (configuration not stated) gave mHTT-CaM PPI inh 0 and Pf apPOL inh -5.
Screening CN1OCC(S(=O)(=O)N(C)Cc2ccccc2)C1c1ccnc2ccccc12 (configuration not stated) returned mHTT-CaM PPI inh 36 and Pf apPOL inh -1.
For CCC(C)NC(=O)c1cnn2c(C)c(Cc3c(C)cc(C)cc3C)c(C)nc12 (configuration not stated) the results were mHTT-CaM PPI inh 27 and Pf apPOL inh 31.
Screening CNC(=O)c1cc(Nc2nnc(-c3ccc(C)cc3)c3ccccc23)ccc1OC returned mHTT-CaM PPI inh 72* and Pf apPOL inh 0.
For CN(C)c1cccc(C(=O)Nc2ccc3ncnc(N4CCCC4)c3c2)c1 the results were mHTT-CaM PPI inh 76* and Pf apPOL inh 9.
Screening Nc1c(C(=O)c2ccc(Cl)cc2)sc2[nH]c(=O)c(C(=O)O)cc12 returned mHTT-CaM PPI inh 59* and Pf apPOL inh -1.
`CC12CCC(C(=O)Nc3ccccc3[N+](=O)[O-])(OC1=O)C2(C)C` (configuration not stated) gave mHTT-CaM PPI inh 1 and Pf apPOL inh 0.
Screening Cc1ccc(C(=O)N2CCC(n3c(-c4ccco4)nc4cccnc43)C2)cc1 (configuration not stated) returned mHTT-CaM PPI inh 14 and Pf apPOL inh -2.
COc1cc(CN2CCN(C/C=C/c3ccccc3)CC2)ccc1O was read as mHTT-CaM PPI inh 18 and Pf apPOL inh -3.
Cc1ccc(CN2C(=O)C(=O)c3cc(S(=O)(=O)N4CCOCC4)ccc32)cc1 was read as mHTT-CaM PPI inh 89* and Pf apPOL inh 37.
For O=C1CC(c2ccccc2)CC2=C1C(c1cccc(C(F)(F)F)c1)Nc1ccccc1N2 (configuration not stated) the results were mHTT-CaM PPI inh 61* and Pf apPOL inh -16.
Screening COc1cc(NC(=O)CSc2nc3nc(C)c(Cc4ccccc4C)c(C)n3n2)cc(OC)c1 returned mHTT-CaM PPI inh 16 and Pf apPOL inh -8.
Screening COc1cc(S(=O)(=O)n2nnc3ccccc32)ccc1Cl returned mHTT-CaM PPI inh 88*! and Pf apPOL inh -9.
Screening Cc1cc(C)cc(S(=O)(=O)N2CCCC(C)(C(=O)NCc3cccc(F)c3)C2)c1 (configuration not stated) returned mHTT-CaM PPI inh 5 and Pf apPOL inh -3.
Screening CN(C)C(=O)c1cc(-c2ccc3ccccc3c2)on1 returned mHTT-CaM PPI inh -17 and Pf apPOL inh 0.
`COc1ccc(-c2[nH]ncc2Oc2ccc(F)cc2)c(O)c1` gave mHTT-CaM PPI inh 44 and Pf apPOL inh 0.
COc1cccc(CNS(=O)(=O)c2ccc3[nH]c(=O)sc3c2)c1 was read as mHTT-CaM PPI inh 5 and Pf apPOL inh 4.
Cc1c(Cl)cccc1N(CC(=O)Nc1ccccc1C(=O)O)S(C)(=O)=O was read as mHTT-CaM PPI inh 8 and Pf apPOL inh 2.
Screening Cc1cc(Nc2ccc(N(C)C)cc2)c2cc(Cl)ccc2n1 returned mHTT-CaM PPI inh 73* and Pf apPOL inh -6.
`COc1ccc(Cl)cc1C(=O)O/N=C1\C=C(C(C)C)C(=O)C=C1C` gave mHTT-CaM PPI inh active and Pf apPOL inh 8.
`C=CCNC(=O)c1c[nH]c2ccc(S(=O)(=O)N(C)c3ccc(Br)cc3)cc2c1=O` gave mHTT-CaM PPI inh 55* and Pf apPOL inh -6.
Screening CN1CCN(c2cc(N3CCN(S(C)(=O)=O)CC3)ccc2[N+](=O)[O-])CC1 returned mHTT-CaM PPI inh 2 and Pf apPOL inh -4.
For CC(C)n1cc(C#N)c(=O)[nH]c1=O the results were Pf apPOL inh -10.
Screening C=CCN1C(=O)/C(=C2/SC(N3CCCCC3)=NC2=O)c2cc(Br)ccc21 returned mHTT-CaM PPI inh 52* and Pf apPOL inh -4.
